Measured values: PubChem BioAssay (Tox21)
Inconclusive results are not listed. Where a call stands in place of a potency, no number is given. Active and inactive are the calls of the source. Calls come from the whole dose curve; as a rule, active = well fitted inhibition curve with a large enough effect in the repeat runs; inconclusive = weak or mixed curves; inactive = flat fitted curve, though single readings scatter.

biological target: Luciferin 4-monooxygenase (Photinus pyralis) (UniProt P08659); experiment: qHTS assay to identify small molecule inhibitors of firefly luciferase (AID 1224835); note: nearly all actives have a fitted effect of over 25% in size; conditions: purified P. pyralis luciferase, luminescence inhibition; series mostly up to 115 µM
Sequence (P08659 whole entry, looked up): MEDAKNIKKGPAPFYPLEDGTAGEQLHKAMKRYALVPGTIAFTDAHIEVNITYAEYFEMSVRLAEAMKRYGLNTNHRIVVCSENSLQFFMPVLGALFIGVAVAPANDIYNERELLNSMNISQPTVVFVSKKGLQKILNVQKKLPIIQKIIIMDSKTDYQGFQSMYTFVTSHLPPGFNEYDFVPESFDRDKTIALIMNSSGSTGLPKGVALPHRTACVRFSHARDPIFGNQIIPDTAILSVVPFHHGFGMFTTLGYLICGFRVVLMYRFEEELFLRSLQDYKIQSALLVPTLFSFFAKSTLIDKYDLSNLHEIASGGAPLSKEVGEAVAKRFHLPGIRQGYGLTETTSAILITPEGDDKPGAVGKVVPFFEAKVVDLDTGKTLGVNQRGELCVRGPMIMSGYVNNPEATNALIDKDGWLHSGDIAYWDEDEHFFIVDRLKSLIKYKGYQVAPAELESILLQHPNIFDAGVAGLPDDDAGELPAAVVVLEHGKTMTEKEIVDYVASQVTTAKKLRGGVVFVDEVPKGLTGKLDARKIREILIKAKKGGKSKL
Excerpt: U.S. Tox21 Program National Center for Advancing Translational Sciences [NCATS] NIH Chemical Genomics Center [NCGC] U.S. Environmental Protection Agency [EPA] National Institutes of Environmental Health Sciences [NIEHS] National Toxicology Program [NTP] U.S. Food and Drug Administration [FDA] Tox21 Assay Overview: Firefly (Photinus pyralis) luciferase is one of the most commonly used transcriptional reporters. Firefly luciferase reporter-gene assays are generally considered one of the most sensitive assay types (Wood, 1995; Wood, 1998). However, it was initially observed, in 1991, by Thompson et al., that compounds that resemble the substrates of firefly luciferase (FLuc) can act as competitive inhibitors of the enzyme, and that these compounds, upon interaction with luciferase in the cell, can actually stabilize the protein and increase its half-life. Previous profiling work by other groups to determine the prevalence of compounds that affect FLuc enzymatic activity (PubChem AID 411) identified that ~3% of the MLSMR library (then at ~72K) inhibited FLuc. […] Thus the Tox21 10K library is profiled for activity against FLuc using a biochemical assay of purified FLuc and KM concentrations of FLuc substrates (D-luciferin and ATP).
These assay plates were then treated with 23nL of compound or DMSO using a Kalypsys pin tool, which allows for delivery of a 6-point interplate titration of each compound to the assay plate (quantitative HTS.) 1 uL of firefly luciferase mix (containing 50 mM Tris acetate, pH 7.6, 0.04 uM P. pyralis luciferase, 0.01% Tween, 0.05% BSA and dH2O) was then delivered by FRD to each well. Luciferase activity was then measured using a ViewLux CCD imager.

Structure (SMILES)	Potency
C=C(C)C(=O)OCCOC(=O)CC(C)=O	inactive
C=CCNc1nc(NCC=C)nc(N2CCN(C(c3ccc(F)cc3)c3ccc(F)cc3)CC2)n1	inactive
C/C=C(\C)C(=O)OCCC(C)CCC=C(C)C (stereo not given)	inactive
c1cc[c]([Bi]([c]2ccccc2)[c]2ccccc2)cc1	inactive
CC(=O)Oc1ccc2c(c1)CC[C@@H]1[C@@H]2CC[C@]2(C)[C@@H](O)CC[C@@H]12	24.5 µM (active)
O=C1NCCN1	inactive
CCCCC(CC)CNCC(CC)CCCC (stereo not given)	inactive
Cc1cnc(C)c(C)n1	inactive
c1ccc(COCc2ccccc2)cc1	inactive
Cc1cc(C(=C2C=CC(=Nc3ccc(S(=O)(=O)O)cc3S(=O)(=O)O)C=C2)c2ccc(Nc3ccc(S(=O)(=O)O)cc3)cc2)ccc1N	23.2 µM (active)
CC(=O)OCC(=O)[C@H]1CC[C@H]2[C@@H]3CCC4=CC(=O)CC[C@]4(C)[C@H]3CC[C@]12C	inactive
CCN(CC)CCNC(=O)c1ccc(NC(C)=O)cc1	inactive
Nc1nc(Cl)nc2c1ncn2[C@@H]1O[C@H](CO)[C@@H](O)[C@@H]1F	inactive
Cc1cc(OI)c(C(C)C)cc1-c1cc(C(C)C)c(OI)cc1C	inactive
CC1CC(O)CC(C)(C)C1 (stereo not given)	inactive
O=[N+]([O-])c1cccc(S(=O)(=O)NCCNS(=O)(=O)c2cccc([N+](=O)[O-])c2)c1	inactive
CCCCCCCC/C=C\CCCCCCCC(=O)OC	inactive
CC(C)OCC1CO1 (stereo not given)	inactive
NC(=O)Nc1ccc(Cl)c(Cl)c1	inactive
Cc1ccc(Nc2nccc(N(C)c3ccc4c(C)n(C)nc4c3)n2)cc1S(N)(=O)=O	30.9 µM (active)

Structure (SMILES)	Potency
COC(=O)c1cc(S(N)(=O)=O)ccc1OC	inactive
O=C(C(=O)c1ccccc1)c1ccccc1	inactive
Cc1nccn1-c1ccc(Sc2cccc(C3(C(N)=O)CCOCC3)c2)cc1	inactive
COCc1c(C(C)C)nc(C(C)C)c(/C=C/[C@@H](O)C[C@@H](O)CC(=O)O)c1-c1ccc(F)cc1	inactive
C1COCO1	inactive
O=C(O)c1ccccc1NCCc1ccccc1	27.5 µM (active)
O=C1OCCN1/N=C/c1ccc([N+](=O)[O-])o1	inactive
CCCCCCCCCCCC[N+](C)(C)CC(=O)[O-]	inactive
CCC(C(=O)OCCOCCN(CC)CC)c1ccccc1 (stereo not given)	inactive
Cc1cc(S(=O)(=O)O)ccc1N=Nc1c(O)ccc2ccccc12	25.2 µM (active)
Nc1c(I)cc(I)c(C(=O)N(CCC(=O)O)c2ccccc2)c1I	inactive
CNC(=O)N(c1ccccc1)c1ccccc1	inactive
CCOC(=O)c1ccccc1C	inactive
CCOc1cc(N)c(Cl)cc1C(=O)NCC1CN(Cc2ccc(F)cc2)CCO1 (stereo not given)	inactive
CCOC(=O)N1CCC(n2c(=O)[nH]c3cc(Cl)ccc32)CC1	inactive
CCCCCCOC(=O)C(C)C	inactive
CC(C)C(=O)O	inactive
CCCOC(=O)c1ccc(C(=O)OCCC)nc1	35.6 µM (active)
O=S1OCCO1	inactive
CCCCCCCCCCCC(=O)[O][Sn]([CH2]CCC)([CH2]CCC)[O]C(=O)CCCCCCCCCCC	34.7 µM (active)
